# Assay results reported in the supplement of paper PMC9477273.
# Test system: DRIVER-selected RNA biosensor (aptazyme) pool
# Experiment: maximum fold change of ribozyme cleavage across biosensor pool versus no-compound control; higher = stronger biosensor response (ligand inhibits cleavage)
# Details: 10 µM
# In short: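 Fold change of cleavage, the ratio of cleaved:uncleaved read fractions versus a no-compound condition corrected with reference sequences, is given as the maximum over all biosensors. It was measured by CleaveSeq on a pool of 1,730 array-resynthesized ribozyme biosensors transcribed by T7 with 9 mM rNTPs for 15–30 min at 37°C in the presence of one compound at 10 µM final, added from a 10x DMSO stock. After reverse transcription at 50°C, cleaved and uncleaved products were PCR-barcoded and counted by Illumina sequencing.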
row,SMILES,maximum fold change
1,COc1ccc(cc1)/C=CC(=O)NCC(=O)O,3.29
2,COCCNC(=O)C1c2ccccc2C(=O)N(CCOC)C1c1c[nH]c2ccccc12 (stereo not given),2.7
3,NC(=O)c1nc2n(c1N)CCCCC2,2.43
4,CC(=O)c1c(C)[nH]c2ccccc2c1=O,2.03
5,O=C1N=c2sc(nn2C(=N)/C/1=Cc1cccn1Cc1ccccc1F)N1CCCC1,4.06
6,CCOC(=O)c1cnc2c(OC)cccc2c1NCC1COc2ccccc2O1 (stereo not given),7.13
7,CCc1ccc2oc(C(=O)N(Cc3ccccc3F)C3CCS(=O)(=O)C3)c(C)c2c1 (stereo not given),4.9
8,COc1cc(CNc2ncc(-c3ccccc3)n2C)cc(OC)c1OC,1.75
9,CCOC(=O)c1cnc(SC)nc1NC(=O)CSCc1csc2c1CCCC2,3.61
10,C=Cc1ccc(Cn2c(C(=O)O)c(CNCc3ccco3)c3ccc(C)cc32)cc1,2.45
11,CN(CCCNC(=O)c1ccc(CS(=O)(=O)Cc2cccc(Cl)c2)o1)C1CCCCC1,1.94
12,CCOc1cc(C(=O)C(=O)c2ccc(OC)c(OCC)c2)ccc1OC,2.92
13,O=C(NCc1cccc(Cl)c1)c1cnc2ccccn2c1=O,7.03
14,C=CCNC(=O)c1c(C)c(C(=O)OCC)n(C)c1C,2.81
15,CC1CCC(NC(=O)c2cc(C3CC3)n[nH]2)CC1 (stereo not given),1.87
16,COc1cc(CNCc2c(C(=O)O)c(C)n(Cc3ccc(F)cc3)c2C)cc(OC)c1OC,3.4
17,CC(C)CN(CC(C)C)c1nnc(NC(=O)NCc2ccco2)s1,2.36
18,Cn1c(=O)c2c(-c3ccc(Cl)cc3)n(C3CCCCC3)cc2n(C)c1=O,2.62
19,CC1=C(C(=O)NCCC2=CCCCC2)C2(CCC(C)CC2)OC1=O (stereo not given),2.79
20,c1cncc(-c2nc3cc(Oc4ccc5[nH]c(-c6cccnc6)nc5c4)ccc3[nH]2)c1,12.5
21,CCOC(=O)c1cc(-c2ccc(C)cc2)n(CC(=O)NC(C)CC)c1C (stereo not given),2.38
22,O=C(CCc1ccccc1)N1CCC(c2ccccc2)C1 (stereo not given),1.79
23,CC(C)COc1ccc(-c2nn(-c3ccccc3)cc2CO)cc1,3.19
24,Cc1cccc(CNCc2c(C(=O)O)c(C)n(Cc3c(F)cccc3Cl)c2C)c1,1.89
25,CCN1CCN(C(=O)c2ccc(Cn3c(SCc4ccccc4F)nc4ccncc43)cc2)CC1,2.65
26,CCOc1cc(C2c3c(-c4ccccc4O)n[nH]c3C(=O)N2CCO)ccc1OCc1ccccc1 (stereo not given),3.55
27,Cc1ccc(CS(=O)Cc2ccc(C(=O)NC(C)C)o2)cc1 (stereo not given),1.84
28,CCOC(=O)c1cnc2c(C)c(Cl)ccc2c1NCc1ccco1,6.11
29,CCCCNCc1c(C(=O)O)c(C)n(Cc2cc(C)ccc2C)c1C,2.79
30,C=CCNC(=O)/C(C#N)=C/c1c(Oc2ccccc2)nc2ccccn2c1=O,9.03
